# Out of some 1,300 compounds screened, about 980 (75%) were called active. Roughly 4% stayed inconclusive and do not appear here. The list shows a part of the results. A number with no mark means an inactive call.
# Biological target: Sulfhydryl oxidase 1 (Homo sapiens) (UniProt O00391)
# Assay: inhibition of human sulfhydryl oxidase QSOX1 – biochemical, HyperBlu H2O2 luminescence, HTS, primary screen (AID 1347420); also: values above 100% were filed as inconclusive
# Conditions: recombinant QSOX1, HyperBlu H2O2 luminescence; at 12.5 µM; stronger effect = higher value; active = any value above zero
# Sequence of Sulfhydryl oxidase 1 (Homo sapiens) (O00391 whole entry, looked up): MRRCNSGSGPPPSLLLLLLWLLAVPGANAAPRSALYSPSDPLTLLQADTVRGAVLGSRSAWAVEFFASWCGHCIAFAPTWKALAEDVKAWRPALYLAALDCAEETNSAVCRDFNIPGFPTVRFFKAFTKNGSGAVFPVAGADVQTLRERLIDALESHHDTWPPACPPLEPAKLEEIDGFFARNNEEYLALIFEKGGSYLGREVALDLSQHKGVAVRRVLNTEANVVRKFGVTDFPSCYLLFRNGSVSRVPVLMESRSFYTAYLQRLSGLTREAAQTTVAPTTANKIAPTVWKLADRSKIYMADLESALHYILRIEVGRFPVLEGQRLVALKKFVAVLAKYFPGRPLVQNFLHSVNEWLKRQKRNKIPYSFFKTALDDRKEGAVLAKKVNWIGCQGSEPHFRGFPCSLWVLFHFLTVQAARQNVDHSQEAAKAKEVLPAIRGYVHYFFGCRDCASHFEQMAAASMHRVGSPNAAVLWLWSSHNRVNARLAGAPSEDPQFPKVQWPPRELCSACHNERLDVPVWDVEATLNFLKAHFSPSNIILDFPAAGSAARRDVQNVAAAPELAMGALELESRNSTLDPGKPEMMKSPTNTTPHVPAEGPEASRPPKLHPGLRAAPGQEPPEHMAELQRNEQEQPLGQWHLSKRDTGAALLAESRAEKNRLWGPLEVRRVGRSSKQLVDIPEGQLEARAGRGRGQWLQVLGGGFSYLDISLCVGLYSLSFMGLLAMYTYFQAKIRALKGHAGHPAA
row,SMILES,inhibition
1,CCCN(CC1CC1)c1nc(C)nc(Nc2c(Cl)cc(Cl)cc2Cl)c1Cl,3.7% (active)
2,CCOC(=O)c1ncn2c1CN(C)C(=O)c1cc(F)ccc1-2,11.8% (active)
3,CN(C)CCCC1(c2ccc(F)cc2)OCc2cc(C#N)ccc21 (stereo not drawn),8.6% (active)
4,COC(=O)Nc1nc2ccc(C(=O)c3cccs3)cc2[nH]1,12.3% (active)
5,CN(C)CCCN1c2ccccc2CCc2ccccc21,31.8% (active)
6,CN1C2CCCC1CC(NC(=O)c1nn(C)c3ccccc13)C2 (stereo not drawn),8.4% (active)
7,Nc1c2c(nc3ccccc13)CCCC2O (stereo not drawn),4% (active)
8,Cc1cccc(C)c1NC(=O)C(C)N (stereo not drawn),17.2% (active)
9,Cc1cccc(C)c1OCC(N)C(C)C (stereo not drawn),15.4% (active)
10,CO/N=C(\C(=O)N[C@@H]1C(=O)N2C(C(=O)O)=C(CSc3nc(=O)c(O)nn3C)CSC12)c1csc(N)n1 (stereo partly drawn),24.6% (active)
11,OCc1cc(C(O)CNCCCCCCOCCCCc2ccccc2)ccc1O (stereo not drawn),34.4% (active)
12,Cn1c(=O)c2[nH]c(-c3ccc(S(=O)(=O)O)cc3)nc2n(C)c1=O,31.8% (active)
13,O=C(CCCN1CCC(O)(c2cccc(C(F)(F)F)c2)CC1)c1ccc(F)cc1,1.8% (active)
14,Nc1nnc(-c2cccc(Cl)c2Cl)c(N)n1,4.9% (active)
15,NC(N)=NCc1cccc(I)c1,0.4% (active)
16,C#CCN(C)Cc1ccccc1,-4.3%
17,Cc1c(OCC(F)(F)F)ccnc1CS(=O)c1nc2ccccc2[nH]1 (stereo not drawn),2.3% (active)

row,SMILES,inhibition
1,COC(=O)C(N)Cc1ccc(Cl)cc1 (stereo not drawn),-8.3%
2,CCN(CC)CCCCCCCCOC(=O)c1cc(OC)c(OC)c(OC)c1,17.3% (active)
3,NCCCS(=O)(=O)O,14.2% (active)
4,CC1CNCCN1S(=O)(=O)c1cccc2cnccc12 (stereo not drawn),37.4% (active)
5,CC1=C(/C=C/C(C)=C/C=C/C(C)=C/C(=O)Nc2ccc(O)cc2)C(C)(C)CCC1,29.7% (active)
6,Cc1cccc(C)c1OCC(C)N (stereo not drawn),-6%
7,NC(=O)c1ccccc1,-9.9%
8,C=CCc1ccccc1OCC(O)CNC(C)C (stereo not drawn),1.7% (active)
9,C[C@H](O)C(=O)C1=Nc2c(nc(N)[nH]c2=O)NC1,9.2% (active)
10,O[Si](CCCN1CCCCC1)(c1ccc(F)cc1)C1CCCCC1 (stereo not drawn),4.4% (active)
11,NNc1nncc2ccccc12,92.6% (active)
12,CCOC(=O)C(C)Oc1cccc2c(=O)n(CC(=O)Nc3ccc4c(c3)OCCO4)ccc12 (stereo not drawn),9.3% (active)
13,CC(C)COC(=O)OCN1C(=O)CN(CCN2CC(=O)N(COC(=O)OCC(C)C)C(=O)C2)CC1=O,12.5% (active)
14,Nc1ccc(CCNc2ncnc3c2ncn3C2OC(CO)C(O)C2O)cc1 (stereo not drawn),36.3% (active)
15,O=C1C(SCCO)=C(SCCO)C(=O)c2ccccc21,66.7% (active)
16,CC(N)C(=O)OC(C)(C)Cc1ccc(Cl)cc1 (stereo not drawn),5.6% (active)
